# High-throughput results: PubChem BioAssay, National Center for Advancing Translational Sciences (NCATS)
# Sampled rows, rich in hits. Any-hit rate of the full collection: about 9.4%.
# SMN2 splice enh – qHTS Assay for Enhancers of SMN2 Splice Variant Expression; HEK293 SMN2-luciferase splicing reporter, luminescence, 30-36 h; Potency, µM (titrated, usually from 46.1 µM), inactives show top-dose activity change, positive = activation, most hits filed as activators; hit rate 2.8% among 210,000; further: % of control where 0% means no effect; nearly all actives have a fitted effect of over 55% in size
#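 HEK293 cells carry an SMN2 minigene-luciferase reporter in which exon 7 inclusion puts luciferase in frame. Cells were seeded at 2000 cells/well, attached for 10-12 hours, then exposed to compounds for 30-36 hours at 37C before ONE-Glo luminescence.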
# Rab9 prom act – qHTS Assay for Rab9 Promoter Activators; Huh7 Rab9 promoter-luciferase reporter, luminescence, 24 h; Potency, µM (doses to about 9.22 µM), inactives show at the top dose activation, negative = inhibition, usual class: activators; hit rate 2.8% among 320,000; AID 485297, 2010; further: % of control where 0% means no effect; nearly all actives have a fitted effect of over 60% in size
#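 Using Huh7 cells stably transfected with Rab9 promoter–luciferase, compounds were incubated 24 h at 37 °C, 5% CO2; luciferase luminescence was read 10 min after reagent addition.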
# ELG1 DNA repair – qHTS screen for small molecules that inhibit ELG1-dependent DNA repair in human embryonic kidney (HEK293T) cells expressing luciferase-tagged ELG1 | hit rate 2.3% among 330,000 | Potency, µM (doses to about 46.1 µM), for the others: at the top dose activity change, negative = inhibition, actives largely listed as inhibitors | HEK293T ELG1-luciferase reporter, luminescence, 16 h; DNA damage induced by 5-fluorouridine | AID 504467, 2011; further: on the % scale 0 is the no-effect control and ±100 the full control effect; nearly all actives have a fitted effect of over 55% in size
#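 Quantitative HTS, concentration-response format. 2,000 cells/well co-treated with 5-fluorouridine and compound, 16 hr in 5% CO2 at 37 °C; ONE-Glo luminescence read after 30 min.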
# FLuc counter – qHTS profiling assay for firefly luciferase inhibitor/activator using purifed enzyme and Km concentrations of substrates (counterscreen for miR-21 project) | hit rate 6.9% among 360,000 | Potency, µM (doses to about 57.5 µM), inactives show at the highest dose activity change, negative = inhibition, most hits filed as inhibitors | purified FLuc, Km substrates, luminescence inhibition;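 further: plate controls were vehicle for no effect and reference inhibitor for full effect; nearly all actives have a fitted effect of over 55% in size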
# Target sequence (P08659 whole entry, looked up): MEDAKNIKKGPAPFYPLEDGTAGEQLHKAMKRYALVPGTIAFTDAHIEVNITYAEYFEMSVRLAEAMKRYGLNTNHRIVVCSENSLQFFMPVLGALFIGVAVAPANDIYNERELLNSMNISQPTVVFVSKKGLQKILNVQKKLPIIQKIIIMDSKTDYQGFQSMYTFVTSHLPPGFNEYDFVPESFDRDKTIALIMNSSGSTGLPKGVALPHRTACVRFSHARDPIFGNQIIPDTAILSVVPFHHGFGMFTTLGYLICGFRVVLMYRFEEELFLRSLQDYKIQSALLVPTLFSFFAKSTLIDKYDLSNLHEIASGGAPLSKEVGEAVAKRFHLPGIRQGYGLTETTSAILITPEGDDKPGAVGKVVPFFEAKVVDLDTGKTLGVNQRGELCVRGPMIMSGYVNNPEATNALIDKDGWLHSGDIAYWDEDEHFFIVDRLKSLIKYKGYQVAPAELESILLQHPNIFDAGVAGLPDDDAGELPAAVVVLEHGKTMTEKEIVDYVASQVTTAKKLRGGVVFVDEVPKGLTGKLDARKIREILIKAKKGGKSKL
#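 Biochemical qHTS of compounds, final roughly 60 µM downward over six points, against 10 nM purified firefly luciferase using Km concentrations of substrates (10 uM D-luciferin, 10 uM ATP) in Tris acetate pH 7.5 buffer; luminescence output.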
# ELG1 genotox – qHTS screen for small molecules that induce genotoxicity in human embryonic kidney (HEK293T) cells expressing luciferase-tagged ELG1; AID 504466, 2011; hit rate 1.3% among 330,000; Potency, µM (top dose mostly 46 µM), for inactives: at the highest dose activity change, positive = activation, usual class: activators; HEK293T ELG1-luciferase reporter, luminescence, 16 h; further: % of control where 0% means no effect; nearly all actives have a fitted effect of over 60% in size
#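 HEK293T cells expressing luciferase-tagged ELG1 were treated with compound or DMSO for 16 hr at 37°C. Luciferase activity was then read after 30 min with ONE-Glo at room temperature; rising signal flags genetic stress.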
# NPC1 promoter act – qHTS Assay for NPC1 Promoter Activators; Potency, µM (series often up to 9.22 µM), for inactives: at the highest dose activation, most hits filed as activators; Huh7 NPC1 promoter luciferase reporter, 24 h; AID 485313, 2010; hit rate 2.4% among 320,000; further: % of control where 0% means no effect; nearly all actives have a fitted effect of over 60% in size
#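 Stably transfected Huh7 (NPC1 promoter→luciferase), 1500 cells/well in Opti-MEM + 10% FBS, 2 h settle, then compound 24 h at 37 °C. Luminescence after 10 min with Amplite reagent.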
# * hit, by the source's call; ? = inconclusive; / = no result given; [ ] = dose if it differs, or a comment. The call rests on the fitted dose curve; in most records, active means well fitted curve in the direction sought with a large enough effect; inconclusive means small, poorly fitted or top-dose-only effect, or another doubt; inactive means no such curve, though single readings can be large; an effect the other way counts as inactive or inconclusive. Potency means the concentration at half of the fitted maximal effect.
SMILES,SMN2 splice enh,Rab9 prom act,ELG1 DNA repair,FLuc counter,ELG1 genotox,NPC1 promoter act
O=C(Nc1ccc2nc(C3CC3)n(Cc3ccc(F)cc3)c(=O)c2c1)c1ccco1,?,4%,?,-1%,-8%,23%
CC(=O)Nc1cccc(N=NN2CCOCC2)c1,/,14%,21%,-15%,8%,-2%
CCc1nnc(NC(=O)CSc2nc3c([nH]c4ccccc43)c(=O)n2-c2ccc(Cl)cc2)s1,/,/,/,3%,/,/
CCOc1ccc(C2=Nc3ccc(Br)cc3C(c3ccc(N4CCOCC4)cc3)=NN2)cc1,?,?,?,24µM*,?,?
O=C(/C=C/c1ccc(OC2CSC2)cc1)c1ccc(Cl)cc1,5%,0%,?,11µM*,6%,-4%
Cc1occc1C(=O)N=Nc1c(O)n(C)c2ccccc12,2.8µM*,?,?,1.7µM*,?,?
O=C(Nc1cccc(C(=O)N2CCN(c3ccc(F)cc3)CC2)c1)c1nsc2ccccc12,/,/,/,0.85µM*,/,/
Cn1nnnc1Sc1ncnc2scc(-c3ccc(Cl)cc3)c12,/,-3%,16µM*,5%,-8%,-3%
CCc1ccc(-c2cc(C(=O)O)c3ccccc3n2)s1,/,1.4µM*,?,0.54µM*,16%,2µM*
CCc1cccc(C)c1NC(=O)CN1C(=O)c2c(c3ccccc3n2C)C1c1ccc(OC)cc1 (centres undefined),/,/,/,-2%,/,/
CC(O)CN=c1cc(-c2ccccc2)oc2ccc(Cl)cc12 (centres undefined),17%,?,?,15µM*,?,?
COc1cc2c(cc1OC)C(C)N(C(=O)c1cc3c(C)cc(C)cc3[nH]1)CC2 (centres undefined),/,-9%,16µM*,2%,-22%,-15%
O=C(OCc1nc2ccccc2s1)c1ccc(Br)s1,-14%,14%,?,19µM*,4%,12%
COc1ccc(N(C)S(=O)(=O)c2cccc(C(=O)Nc3cccc(C(=O)NC4CC4)c3)c2)cc1,/,-5%,21µM*,1%,-5%,-1%
OC(c1nc2ccccc2[nH]1)C(O)c1nc2ccccc2[nH]1 (centres undefined),/,3%,7%,-17%,0%,-1%
COc1ccc(-c2nc(SCc3ccccc3)n(S(C)(=O)=O)n2)cc1,6%,26%,?,/,4%,6%
CN1CCN(C(CNC(=O)c2c(F)cccc2F)c2ccc3c(c2)OCO3)CC1 (centres undefined),/,/,/,-2%,/,/
COc1cccc2cc(-c3cc(=O)oc4cc(C)c(OCC(C)=O)cc34)oc12,/,4%,5.2µM*,1%,-6%,3%
COc1ccc2oc(=O)c(C(=O)Nc3cccc(C(C)=O)c3)cc2c1,/,?,?,4.8µM*,8%,28%
CC(C)Oc1ccc(C(=O)N(Cc2ccc(N(C)C)cc2)Cc2ccco2)cc1,-9%,/,/,?,/,/
O=C(CSc1nc(=O)[nH]c2c1CCC2)NCc1ccc(Cl)cc1,/,/,/,4%,/,/
Clc1ccc(Cl)c(-c2nc(-c3ccncc3)no2)c1,/,?,?,?,8%,24%
Cc1nc2cc(NC(=O)NCCC3=CCCCC3)ccc2o1,/,3.5µM*,?,12µM*,15µM*,4µM*
O=C(N/N=C/c1ccc(Br)cc1)c1ccc(Br)o1,11µM*,3.2µM*,?,4.3µM*,?,?
CC(=O)c1ccc(NC(=O)c2cnc(N3CCCC3)nc2C)cc1,/,/,/,-2%,/,/
SMILES,SMN2 splice enh,Rab9 prom act,ELG1 DNA repair,FLuc counter,ELG1 genotox,NPC1 promoter act
COc1ccccc1N1CCN(C(=O)c2cc(-c3cccc(Cl)c3)on2)CC1,-12%,0%,-26%,5%,-2%,0%
CC(C)CCOCC(=O)Nc1cccc(C(=O)O)c1,14µM*,0.5µM*,?,5.4µM*,?,0.71µM*
Cc1cccc(N2CCN(C(=O)CN3CCSc4ccccc43)CC2C)c1 (centres undefined),/,/,/,-9%,/,/
Cn1c(Nn2cnnc2)nc2ccccc21,5%,2%,8%,1%,-1%,1%
O=c1c2c3c(sc2nc2n1CCCCC2)CCC3,0%,27%,?,-15%,?,15%
Cc1ccc(Nc2nc(N)nc(-c3oc4ccccc4c3C)n2)cc1,13µM*,-1%,?,7.6µM*,9.2µM*,?
COc1cc(/C=C/C(=O)c2ccc(O)cc2)ccc1OCC#N,-1%,-1%,?,?,-10%,-4%
Nc1nc(Nc2ccccc2)sc1C(=O)c1ccccc1,/,?,?,19µM*,-3%,2.5µM*
CC(C)CC[n+]1ccccc1/C=C/c1ccc(N(C)C)cc1,/,-41%,?,3%,-11%,-40%
CCCCCCCCCCCCCCCCCCNC(=O)OCC(COP(=O)([O-])OCC[n+]1ccsc1)OC (centres undefined),-12%,-3%[46.1 µM],/,/,/,-3%[46.1 µM]
O=C(N/N=C/C(Cl)=C/c1ccccc1)c1cnccn1,14%,21%,?,12µM*,17%,17%
c1ccc2c(c1)ncn2CCOCCOCCn1cnc2ccccc21,-63%,0%,-10%,1%,-3%,-3%
Clc1ccccc1-c1nnc(CNC2CC2)o1,-3%,9%,?,-2%,4%,-3%
COc1ccc(-n2c(SCc3ccccc3F)nc3c([nH]c4ccccc43)c2=O)cc1OC,/,/,/,0%,/,/
CC1=C(c2ccc(C)cc2)[N+](=O)C(C)(C)N1[O-],/,4µM*,?,9.5µM*,?,25%
CN(C)C(=O)c1ccc(COc2ccccc2Br)o1,8.9µM*,?,?,19µM*,21µM*,?
CC(=O)N1CCc2cc(N=NC3=C(O)CCCC3=O)ccc21,171%,3.5µM*,?,15µM*,?,?
CN(C)S(=O)(=O)c1cccc(COc2ncnc3c(Cl)cc(Cl)cc23)c1,/,11%,18µM*,0%,-10%,1%
CC1CCCC(NC(=O)COC(=O)c2ccc3ncsc3c2)C1C (centres undefined),/,15%,14%,/,4%,1%
Cc1nc2ccccc2nc1N1CCCC1,-7%[9.22 µM],-3%,?,?,3%,8%
COc1ccc(/C(C)=N/NC(=O)c2nc(C)cc(C)n2)cc1,11µM*,?,?,24µM*,5.6µM*,?
